Results on nine compounds are retold here after PubChem BioAssay.

Test [1] in a line: E. coli DRC41 culture turbidity changes, primary screen, E. coli filamentation inducer project, strain DRC41, OD650, 48 h (AID 1152).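 Further: E. coli MC1000 strain DRC41 lacking acrAB efflux pump and sulA.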 The following applies: E. coli DRC41 (acrAB sulA), higher = more signal, called active from +8 up or from −8 down.
Test [2] can be described thus: small-molecule binders of probe aLefty1, primary screen, biochemical, small-molecule microarray, 635/667 nm fluorescence (AID 1153).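 Further: score merges spot fluorescence with signal-to-noise ratio from the scanned slide images.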 Particulars: higher = more signal.
Test [3] is described as follows: PSAC antagonists in infected red cells, primary screen, cell-based, P. falciparum Indochina, OD700, 1 h (AID 1154). The following applies: P. falciparum Indochina infected RBC osmotic lysis, higher = more signal, called active from +8 up or from −8 down.
Test [4] in a line: PSAC antagonists in infected red cells, primary screen, cell-based, P. falciparum Indochina, OD700, 2 h (AID 1155).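 Further: lysis reports solute entry through the parasite surface anion channel PSAC; channel blockers reduce lysis of infected cells.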 Particulars: P. falciparum Indochina infected erythrocytes, osmotic lysis OD700; higher = more signal, called active from +8 up or from −8 down.
Test [5] can be described thus: osmotic lysis modulators in infected erythrocytes, primary screen, PSAC antagonist project, cell-based, P. falciparum Indochina, OD700, 3 h (AID 1156). The following applies: higher = more signal, called active from +8 up or from −8 down.
Test [6] in a line: PSAC antagonists in infected red cells, primary screen, cell-based, P. falciparum Indochina, OD700, 18 h (AID 1157). Particulars: P. falciparum Indochina infected erythrocytes, osmotic lysis OD700, 18 h; higher = more signal, called active from +8 up or from −8 down.
Test [7] can be described thus: modulators of S6 phosphorylation in cells, primary screen, cell-based, A549, cytoblot, luminescence, serum-stimulated (AID 1158).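 Further: serum-stimulated A549 lung adenocarcinoma cells; signal is phosphorylated S6 detected by cytoblot immunostaining with HRP secondary.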 The following applies: A549 phospho-S6 cytoblot, 5 h, higher = more signal.
For test [8], the target named is NADPH oxidase 2 (Homo sapiens) (UniProt P04839). Description: NOX2-dependent H2O2 signal modulators, primary screen, NOX inhibitor project, cell-based, HEK293-NOX2, PMA-stimulated, Amplex Red fluorescence (AID 1159). Further: test concentration not given here. Particulars: 45 min, higher = more signal, called active from +8 up or from −8 down.
For test [9], the target named is NADPH oxidase 4 (Homo sapiens) (UniProt Q9NPH5). Description: NOX4-dependent H2O2 signal modulators, primary screen, NOX inhibitor project, cell-based, HEK293-NOX4, tetracycline-induced, Amplex Red fluorescence (AID 1160). The following applies: 45 min, higher = more signal, called active from +8 up or from −8 down.
Test [10] addresses NADPH oxidase 5 (Homo sapiens) (UniProt Q96PH1). Description: NOX5-dependent H2O2 signal modulators, primary screen, NOX inhibitor project, cell-based, HEK293-NOX5, Amplex Red fluorescence (AID 1161). The following applies: HEK293-NOX5, ionomycin, 45 min, higher = more signal.
A short description of test [11]: A549 cell viability effects, profiling panel, calcein-AM fluorescence, 48 h, basal (AID 1162). Further: test concentration not given here. The following applies: higher = more signal.
Test [12] can be described thus: adipocyte viability effects, profiling panel, cell-based, 3T3-L1 adipocytes, calcein-AM fluorescence, 48 h, basal (AID 1163). Further: test concentration not given here. Particulars: 3T3-L1 adipocytes viability, higher = more signal.
A short description of test [13]: HepG2 cell viability effects, profiling panel, calcein-AM fluorescence, 48 h, basal (AID 1164). Further: test concentration not given here. Particulars: higher = more signal.
Test [14] in a line: MM1S cell viability effects, profiling panel, calcein-AM fluorescence, 48 h, basal (AID 1165).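 Further: viability of MM1S multiple myeloma cells under basal unstimulated conditions; test concentration not given here.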 Particulars: higher = more signal.
A short description of test [15]: basal RPMI8226 viability, no added stimulus, profiling panel, cell-based, calcein-AM fluorescence, 48 h, PK04 Diversity Set (AID 1166).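 Further: cells grown under basal conditions without added stimulus; test concentration not given here.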 Particulars: RPMI8226 myeloma viability, higher = more signal.
A short description of test [16]: basal HepG2 mitochondrial membrane potential changes, profiling panel, cell-based, JC-1 fluorescence, 24 h, 100 nL compound (AID 1167). Further: test concentration not given here. The following applies: higher = more signal.
Test [17] in a line: basal 3T3-L1 adipocyte mitochondrial potential changes, profiling panel, cell-based, JC-1 fluorescence, 3T3-L1 adipocytes, 24 h, 100 nL compound (AID 1168). Further: test concentration not given here. Particulars: JC-1 mitochondrial fluorescence, higher = more signal, called active from +8 up or from −8 down.
The nature of test [18]: basal RPMI8226 mitochondrial membrane potential changes, profiling panel, cell-based, JC-1 fluorescence, 24 h, 100 nL compound (AID 1169). Further: test concentration not given here. The following applies: RPMI8226 myeloma, JC-1 mitochondrial potential fluorescence, higher = more signal.
The nature of test [19]: basal MM1S mitochondrial membrane potential changes, profiling panel, cell-based, JC-1 fluorescence, 24 h, 100 nL compound (AID 1170). Further: test concentration not given here. The following applies: higher = more signal.
The nature of test [20]: A549 lung cancer cell viability effects, profiling panel, resazurin fluorescence, 24 h, PK04 Diversity Set (AID 1171). Further: test concentration not given here. The following applies: higher = more signal, called active from +8 up or from −8 down. (In general: The colour change of resazurin is a common sign of viable cells or microbes.)

The source made the active and inactive calls.

Chain of NADPH oxidase 5 (Homo sapiens) (Q96PH1 whole entry, looked up): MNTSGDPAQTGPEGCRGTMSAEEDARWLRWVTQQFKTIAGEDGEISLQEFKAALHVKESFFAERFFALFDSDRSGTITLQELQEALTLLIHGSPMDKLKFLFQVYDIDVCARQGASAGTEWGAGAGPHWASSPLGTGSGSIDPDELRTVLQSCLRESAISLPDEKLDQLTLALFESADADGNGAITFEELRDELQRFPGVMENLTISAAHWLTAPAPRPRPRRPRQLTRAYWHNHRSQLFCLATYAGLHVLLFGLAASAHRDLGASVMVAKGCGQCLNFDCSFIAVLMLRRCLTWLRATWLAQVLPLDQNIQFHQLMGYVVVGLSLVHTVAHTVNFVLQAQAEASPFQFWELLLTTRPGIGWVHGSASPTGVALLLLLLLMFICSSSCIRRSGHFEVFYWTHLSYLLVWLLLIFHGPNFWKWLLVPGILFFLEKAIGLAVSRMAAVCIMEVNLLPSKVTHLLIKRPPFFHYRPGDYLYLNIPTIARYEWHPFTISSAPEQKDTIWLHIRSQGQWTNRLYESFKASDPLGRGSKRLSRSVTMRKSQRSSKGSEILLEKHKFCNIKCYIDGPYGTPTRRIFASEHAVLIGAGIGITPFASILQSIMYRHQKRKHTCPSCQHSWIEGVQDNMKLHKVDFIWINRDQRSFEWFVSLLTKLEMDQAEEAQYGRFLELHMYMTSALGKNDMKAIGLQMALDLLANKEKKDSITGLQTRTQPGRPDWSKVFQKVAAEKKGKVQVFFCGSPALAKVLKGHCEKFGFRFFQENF
Chain of NADPH oxidase 4 (Homo sapiens) (Q9NPH5 whole entry, looked up): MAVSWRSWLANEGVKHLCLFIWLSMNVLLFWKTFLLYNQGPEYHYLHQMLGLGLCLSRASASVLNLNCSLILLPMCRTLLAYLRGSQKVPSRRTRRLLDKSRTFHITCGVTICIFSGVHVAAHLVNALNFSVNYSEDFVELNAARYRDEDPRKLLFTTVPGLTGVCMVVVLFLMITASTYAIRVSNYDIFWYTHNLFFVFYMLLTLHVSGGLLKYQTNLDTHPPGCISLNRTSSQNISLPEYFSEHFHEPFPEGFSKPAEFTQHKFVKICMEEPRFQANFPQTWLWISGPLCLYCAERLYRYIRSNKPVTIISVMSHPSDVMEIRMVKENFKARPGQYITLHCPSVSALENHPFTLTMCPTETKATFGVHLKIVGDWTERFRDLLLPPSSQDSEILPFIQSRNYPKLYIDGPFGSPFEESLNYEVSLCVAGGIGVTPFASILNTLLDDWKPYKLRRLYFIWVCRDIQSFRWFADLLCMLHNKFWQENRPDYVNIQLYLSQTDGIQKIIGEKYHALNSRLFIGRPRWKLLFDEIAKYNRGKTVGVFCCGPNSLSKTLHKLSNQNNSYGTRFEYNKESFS
Chain of NADPH oxidase 2 (Homo sapiens) (P04839 whole entry, looked up): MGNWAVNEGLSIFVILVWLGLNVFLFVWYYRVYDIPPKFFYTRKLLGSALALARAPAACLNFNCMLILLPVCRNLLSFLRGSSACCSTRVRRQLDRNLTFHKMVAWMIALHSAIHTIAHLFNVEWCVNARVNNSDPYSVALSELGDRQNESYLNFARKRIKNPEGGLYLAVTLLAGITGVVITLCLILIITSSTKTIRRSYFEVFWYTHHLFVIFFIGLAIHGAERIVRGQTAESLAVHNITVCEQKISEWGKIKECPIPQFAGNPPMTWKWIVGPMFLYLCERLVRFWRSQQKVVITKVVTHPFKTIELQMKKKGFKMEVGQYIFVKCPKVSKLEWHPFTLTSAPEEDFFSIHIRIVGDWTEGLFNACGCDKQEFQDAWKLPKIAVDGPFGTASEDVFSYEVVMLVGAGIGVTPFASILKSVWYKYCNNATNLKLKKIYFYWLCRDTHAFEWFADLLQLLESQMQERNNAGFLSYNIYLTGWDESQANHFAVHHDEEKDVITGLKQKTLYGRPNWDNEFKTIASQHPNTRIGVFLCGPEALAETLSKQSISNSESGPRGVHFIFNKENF

On to `C=CCNC(=O)[C@@H]1[C@H]2C(=O)O[C@H](c3ccccc3)[C@H](c3ccccc3)N2[C@H](c2ccc(OCCO)cc2)[C@@]12C(=O)Nc1ccc(C#Cc3ccc(OC)cc3)cc12`, for which the z-score in [1] was 0.411 (inactive); in test [3], 3.18 (inactive); in [4], 1.46 (inactive); in test [5], 0.931 (inactive); in test [6] it was 0.677 (inactive); in test [7], 0.278. Further, the z-score in test [8] was 1.04 (inactive); in [9], -1.11 (inactive); in test [10], 0.959; in test [11], -0.717; in test [12] it was 1.82; in test [13] it was -0.969. Also, the z-score in [14] is -0.891; in test [15], -1.86; in [16], -1.12; in test [17], 1.05 (inactive); in test [18], -0.592; in test [19], -0.913. For the same compound, the z-score in test [20] was -1.03 (inactive). In addition, in test [2], the composite z-score worked out at 0.498.

Regarding `[N-]=[N+]=NCc1ccccc1[C@@H]1OC(c2ccc(OCCCO)cc2)=N[C@]1(Cc1ccccc1N=[N+]=[N-])C(=O)N1CCOCC1`, the z-score in [1] was -0.66 (inactive); in [3] it was 16.9 (active); in test [4], 3.7 (inactive); in test [5] it was 1.17 (inactive); in test [6], 1.01 (inactive); in test [7], 0.37. The z-score in test [8] was -1.31 (inactive); in test [9], 1.23 (inactive); in test [10], 1.4; in test [11], 0.328; in test [12], -0.259; in [13] it was -0.761. The z-score was -1.48 in test [14]; -2.62 in test [15]; -0.516 in test [16]; -1.06 (inactive) in test [17]; -1.02 in test [18]; -1.42 in test [19]. In addition, the z-score in test [20] is -0.867 (inactive). The compound further gave a composite z-score in test [2] of 0.628.

In the case of `CS(=O)(=O)CCOC(=O)C1=CC(CCCO)=CC(c2ccc(CN3CCCC3)cc2)N(Cc2cc3c(cc2Br)OCO3)C=C1C(=O)OCCS(C)(=O)=O` (stereo not given), the z-score was -0.357 (inactive) in [1]; 0.246 (inactive) in test [3]; -0.211 (inactive) in test [4]; 1.14 (inactive) in [5]; 0.111 (inactive) in [6]; -0.606 in test [7]. The z-score in test [8] is 2.54 (inactive); in [9], 0.524 (inactive); in test [10], 0.597; in test [11] it was 1.94; in test [12] it was -0.0958; in test [13] it was -0.0078. Further, the z-score in [14] is -0.315; in test [15], 0.0614; in [16], 3.02; in test [17], 0.771 (inactive); in test [18] it was 0.00988; in test [19] it was 1.29. Besides, in test [20], the z-score was 0.778 (inactive). The compound also gave a composite z-score in test [2] of 0.485.

`NCCCCCNC(=O)[C@@H]1C[C@@H]2C(=O)NCC(=O)N2[C@@H]1c1ccc(O)cc1`: the z-score in test [1] was -0.142 (inactive); in test [3], 0.539 (inactive); in test [4] it was 0.115 (inactive); in test [5], -0.563 (inactive); in [6], -0.0673 (inactive); in [7] it was -0.47. Further, the z-score was -0.354 (inactive) in [8]; -0.0757 (inactive) in [9]; 0.564 in test [10]; 0.685 in test [11]; -0.366 in test [12]; 0.678 in test [13]. The z-score in test [14] was 0.545; in test [15], 0.895; in [16], 1.32; in test [17] it was 0.114 (inactive); in [18] it was -0.0558; in test [19], -0.408. In addition, the z-score in [20] was 0.508 (inactive). Besides, the composite z-score in [2] is -0.0984.

Consider `[N-]=[N+]=NCc1ccccc1[C@@H]1OC(c2ccc(OCCCO)cc2)=N[C@]1(CCS(=O)(=O)c1ccccc1)C(=O)NCc1ccccc1`, for which the z-score is -0.665 (inactive) in [1]; 16.4 (active) in [3]; 2.27 (inactive) in test [4]; 1.75 (inactive) in test [5]; 0.814 (inactive) in test [6]; -0.0212 in test [7]. Moreover, the z-score in test [8] is -1.04 (inactive); in test [9] it was 0.0609 (inactive); in test [10] it was -0.898; in test [11], -0.137; in test [12] it was 1.09; in test [13] it was 0.0616. For the same compound, the z-score in test [14] was -0.158; in [15], -1.04; in test [16], -0.0428; in test [17] it was 0.0135 (inactive); in [18] it was -0.143; in [19], -0.979. Besides, in test [20], the z-score is 0.201 (inactive). The same compound showed a composite z-score in test [2] of 1.43.

With `CCOC(=O)C[C@H]1[C@H](OC(=O)Cc2ccc3c(c2)OCO3)[C@@H](NC(=O)c2ccc(-c3ccccc3)cc2)c2cc(OCCCO)ccc2N1C(=O)Cc1ccc(OC)cc1`, the z-score in test [1] was 2.84 (inactive); in [3], 25.4 (active); in test [4], 11.2 (active); in test [5] it was -0.67 (inactive); in test [6], 0.464 (inactive); in test [7], 1.74. In addition, the z-score in test [8] was -1.35 (inactive); in test [9], 1.26 (inactive); in [10], 2.24; in [11] it was 2.24; in test [12], 0.53; in [13] it was 1.09. The z-score in [14] was 0.704; in [15], 1.1; in [16] it was 2.33; in test [17], 0.242 (inactive); in test [18], 0.679; in [19], -1.03. In addition, the z-score in test [20] was -0.0841 (inactive). In [2], this compound displayed a composite z-score of 0.123.

With `C=CCNC(=O)[C@H]1[C@@H]2C(=O)O[C@@H](c3ccccc3)[C@@H](c3ccccc3)N2[C@@H](c2ccc(OCCO)cc2)[C@]12C(=O)Nc1ccc(C#CC3=CCCCC3)cc12`, the z-score was 0.951 (inactive) in test [1]; 2.36 (inactive) in test [3]; 1.66 (inactive) in test [4]; -1.04 (inactive) in [5]; 1.4 (inactive) in test [6]; -0.571 in [7]. Besides, the z-score is 1.24 (inactive) in test [8]; -1.05 (inactive) in test [9]; 1.02 in test [10]; -1.03 in test [11]; 1.66 in test [12]; -1.17 in [13]. The z-score was -1.99 in test [14]; -3.64 in test [15]; -1.43 in test [16]; 2.5 (inactive) in test [17]; -1.13 in [18]; -1.32 in [19]. Moreover, the z-score in [20] is -0.829 (inactive). Moreover, the composite z-score in test [2] was -0.101.

For `CC(C)N1C(=O)c2ccccc2[C@](C)(C(=O)NCc2ccccc2)[C@@H]1c1ccc(CO)cc1`, the z-score in [1] is -0.884 (inactive); in [3], 1.53 (inactive); in test [4], 0.349 (inactive); in [5], 0.24 (inactive); in [6], 0.645 (inactive); in test [7], 0.0331. Further, the z-score in test [8] was -0.291 (inactive); in test [9] it was -0.0216 (inactive); in [10], -0.54; in test [11], 0.82; in test [12], 0.48; in test [13], -0.699. The z-score in [14] was -0.656; in [15], -0.0073; in test [16], -0.265; in [17] it was -0.426 (inactive); in test [18] it was -0.833; in [19] it was -0.472. The z-score in test [20] is -0.0838 (inactive). In addition, in test [2], the composite z-score was -0.101.

Regarding `COCCOC(=O)N1C(=O)[C@@]2(c3cc(C#CCCO)ccc31)[C@H](c1ccc(OCCO)cc1)N1[C@H](c3ccccc3)[C@H](c3ccccc3)OC(=O)[C@H]1[C@@H]2C(=O)N1CCN(c2ncccn2)CC1`, the z-score was -0.304 (inactive) in test [1]; 5.15 (inactive) in test [3]; 1.58 (inactive) in test [4]; -0.325 (inactive) in test [5]; 0.411 (inactive) in [6]; -0.113 in test [7]. For the same compound, the z-score in [8] is 1.89 (inactive); in [9], 0.925 (inactive); in [10], 1.32; in [11], 0.559; in test [12], 0.344; in [13], 0.479. Besides, the z-score is -1.32 in test [14]; -0.713 in test [15]; 0.503 in test [16]; -0.138 (inactive) in test [17]; -0.41 in test [18]; -1.19 in [19]. In test [20], the z-score is 0.253 (inactive). In test [2], this compound gave a composite z-score of 0.372.
